Pol eta inh-1: qHTS for Inhibitors of Polymerase Eta | DNA polymerase eta (Homo sapiens), Q9Y253 | recombinant Pol eta, fluorescent DNA replication assay | Potency, µM (doses to about 114 µM), for the others: top-dose activity change, negative = inhibition, most hits filed as inhibitors | 1.2% of 390,000 active | AID 588591, 2011; note: % is set by controls: 0 for no effect and ±100 for the full control effect
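Pol eta at 10 nM preincubated with compounds 15 min at room temperature; reaction started with fluorescent substrate (50 nM final) and read kinetically at 0 and 10 min.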
POLB inh: qHTS Assay for Inhibitors of DNA Polymerase Beta; P06746; Pol beta primer extension/strand displacement, fluorescence kinetic; Potency, µM (series often up to 114 µM), without a hit: top-dose activity change, negative = inhibition, usual class: inhibitors; 1.3% of 340,000 active; AID 485314, 2010; note: % is set by controls: 0 for no effect and ±100 for the full control effect
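Human Pol beta at 10 nM; strand-displacement substrate 50 nM final. Compound exposure 15 min at room temperature before start, reaction 10 min at room temperature.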
WRN helicase inh: qHTS for Inhibitors of WRN Helicase. Bifunctional 3'-5' exonuclease/ATP-dependent helicase WRN (Homo sapiens), Q14191. WRN helicase unwinding, fluorescent forked duplex, kinetic. Potency, µM (series often up to 114 µM), inactives show at the top dose activity change, negative = inhibition, hits mostly inhibitors. 0.46% of 360,000 active. AID 651768, 2012; note: % is set by controls: 0 for no effect and ±100 for the full control effect; nearly all actives have a fitted effect of over 55% in size
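Kinetic fluorescence helicase assay: unwinding of a quenched forked DNA duplex (100 nM final) with 2 mM ATP final raises red fluorescence (525/598 nm). Compounds sat 15 min at room temperature with 20 nM WRN beforehand.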
Pol kappa inh-1: qHTS for Inhibitors of Polymerase Kappa; purified Pol kappa, fluorescent DNA synthesis assay, 10 min; Potency, µM (series often up to 107 µM), for the others: at the highest dose activity, negative = inhibition, actives largely listed as inhibitors; DNA polymerase kappa (Homo sapiens), Q9UBT6; 0.53% of 400,000 active; note: % is set by controls: 0 for no effect and ±100 for the full control effect
Target sequence (Q9UBT6 whole entry, looked up): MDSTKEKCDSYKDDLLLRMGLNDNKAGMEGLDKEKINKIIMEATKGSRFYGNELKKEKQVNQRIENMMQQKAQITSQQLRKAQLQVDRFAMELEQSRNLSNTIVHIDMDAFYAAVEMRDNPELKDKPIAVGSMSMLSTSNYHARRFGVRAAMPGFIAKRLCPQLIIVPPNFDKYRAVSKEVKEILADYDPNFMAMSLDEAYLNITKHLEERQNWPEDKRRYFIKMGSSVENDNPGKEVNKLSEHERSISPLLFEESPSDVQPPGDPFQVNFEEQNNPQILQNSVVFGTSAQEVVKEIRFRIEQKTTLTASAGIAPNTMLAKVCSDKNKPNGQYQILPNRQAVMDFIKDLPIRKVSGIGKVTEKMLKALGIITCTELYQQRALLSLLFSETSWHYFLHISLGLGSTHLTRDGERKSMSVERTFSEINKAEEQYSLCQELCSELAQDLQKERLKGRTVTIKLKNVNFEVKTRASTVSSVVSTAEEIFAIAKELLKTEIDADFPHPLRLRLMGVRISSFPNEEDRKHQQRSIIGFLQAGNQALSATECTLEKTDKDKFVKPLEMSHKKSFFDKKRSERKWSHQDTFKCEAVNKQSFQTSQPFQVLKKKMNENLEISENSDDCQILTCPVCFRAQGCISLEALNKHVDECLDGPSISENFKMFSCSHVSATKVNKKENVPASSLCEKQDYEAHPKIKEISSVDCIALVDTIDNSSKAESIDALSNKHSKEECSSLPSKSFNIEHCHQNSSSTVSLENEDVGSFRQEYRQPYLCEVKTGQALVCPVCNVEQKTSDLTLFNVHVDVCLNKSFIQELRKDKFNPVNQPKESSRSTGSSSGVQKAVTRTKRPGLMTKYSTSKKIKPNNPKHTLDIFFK
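Fluorescent qHTS in 1536-well format: enzyme (10 nM) and compound sat 15 min at room temperature before 50 nM substrate (final) was added. Signal taken at 0 and 10 min; no-enzyme buffer wells were negative controls.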
FEN1 inh: qHTS Assay for the Inhibitors of Human Flap endonuclease 1 (FEN1); Potency, µM (series often up to 114 µM), without a hit: at the highest dose activity change, negative = inhibition, most hits filed as inhibitors; P39748; Recombinant FEN1 flap cleavage, fluorescence, 15 min; 0.35% of 390,000 active; note: % is set by controls: 0 for no effect and ±100 for the full control effect; nearly all actives have a fitted effect of over 65% in size
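Concentration–response screening of FEN1 (10 nM): 15 min compound preincubation at room temperature, reaction started with 50 nM substrate and read at 0 and 15 min. Corrected, normalized data were fitted by a four-parameter Hill equation.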
Pol iota inh: qHTS for Inhibitors of Polymerase Iota; AID 588590, 2011; 1% of 390,000 active; Potency, µM (top dose mostly 115 µM), inactives show at the top dose activity, negative = inhibition, actives largely listed as inhibitors; Pol iota fluorescent replication assay, 10 min; DNA polymerase iota (Homo sapiens), Q9UNA4
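Pol iota at 10 nM preincubated 15 min with compounds at room temperature; reaction started with fluorescent substrate, 50 nM final. Fluorescence read kinetically at 0 and 10 min; buffer-only wells as negative control.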
PGK validate: qHTS for inhibitors of Phosphogylcerate Kinase: Hit Validation Screen; Potency, µM (titrated, usually from 57.5 µM), without a hit: at the top dose activity change, negative = inhibition, usual class: inhibitors; shares compounds with Pol kappa inh-1; TbPGK coupled GAPDH assay, Kinase-Glo luminescence; 79% of 500 active; note: % is set by controls: 0 for no effect and ±100 for the full control effect; nearly all actives have a fitted effect of over 65% in size
Pol iota confirm: qHTS for Inhibitors of Polymerase Iota: Confirmatory Assay for Cherry-picked Compounds; Pol iota primer extension, TAMRA/BHQ fluorescence; Potency, µM, most hits filed as inhibitors; 77% of 1,500 active; shares compounds with Pol kappa inh-1
Pol kappa inh-2: qHTS for Inhibitors of Polymerase Kappa: Confirmatory Assay for Cherry-picked Compounds; shares compounds with Pol eta inh-1; purified Pol-kappa, fluorescent strand-displacement substrate; Potency, µM, usual class: inhibitors; 76% of 920 active; AID 720501, 2013
Pol eta inh-2: qHTS for Inhibitors of Polymerase Eta: Confirmatory Assay for Cherry-picked Compounds; AID 720502, 2013; Pol eta primer extension, TAMRA/BHQ fluorescence, 10 min; shares compounds with Pol eta inh-1; 64% of 2,600 active; Potency, µM, actives largely listed as inhibitors
Active calls of the source: *; ? = inconclusive; . = no result shown; [ ] = dose if it differs, or a comment. Hits are enriched below; roughly 2.4% of the tested compounds scored in any of these assays. Calls come from the whole dose curve; as a rule, active = well fitted curve in the direction sought with a large enough effect; inconclusive = small, poorly fitted or top-dose-only effect, or another doubt; inactive = no such curve, though single readings can be large; an effect the other way counts as inactive or inconclusive. Potency is the fitted concentration of half-maximal effect.

SMILES | Pol eta inh-1 | POLB inh | WRN helicase inh | Pol kappa inh-1 | FEN1 inh | Pol iota inh | Pol iota confirm | Pol eta inh-2 | others
Cc1ccc(C)c(S(=O)(=O)Nc2ccc3oc(C)c(C(=O)O)c3c2)c1 | 10µM* | 8.91µM* | 56.2µM* | 79.4µM* | ? | 14.1µM* | 33.6* | 26.9*
COC(=O)c1ccccc1NC(=O)c1ccc(-c2nc(COc3ccccc3)c(C)o2)cc1 | -6.8% | 1.5% | . | -10.1% | 17.3% | 15.6% | . | .
COc1ccc(OC)c2sc(N(Cc3cccnc3)C(=O)c3ccc(C(C)=O)cc3)nc12 | -16.1% | -2.8% | . | -19.7%[60.1 µM] | 1.4% | ? | . | .
CC(CNc1ccccc1O)C(=O)O (centres undefined) | 25.1µM* | 8.91µM* | -26.1% | ? | -2.5% | ? | . | 60.1* | PGK validate=?
C=CCc1cc(/C=C/c2nc(O)c([N+](=O)[O-])c(=O)[nH]2)cc(OC)c1O | 11.2µM* | 25.1µM* | 44.7µM* | 79.4µM* | 44.7µM* | ? | ? | 30.1*
COc1ccccc1NC(=O)C1=C(C)Nc2ncnn2C1c1ccc[nH]1 (centres undefined) | 31.6µM* | 15.8µM* | . | 5.0%[60.1 µM] | ? | 79.4µM* | 59.7* | 60.1*
CN(C)c1ccc(-c2ccc3c(=O)c4ccccc4n(C)c3c2)cn1 | 20µM* | ? | -17.9%[11.6 µM] | -5.7% | -12.7% | ? | ? | ?
CCc1ccc(-c2nc3c(=O)n(C)c(=O)nc-3n(CC)n2)cc1 | . | . | . | -19.7% | 2.8% | -98.4% | 2.12* | 1.51*
Cc1c2cnn(CC(=O)NCCc3ccccc3)c(=O)c2c(C)n1Cc1ccccc1Cl | -15.7% | 3.5% | . | -4.8% | -3.2% | 12.5% | . | .
CC1COCC(C)N1C1=C(Cl)C(=O)c2ccccc2C1=O (centres undefined) | -14.7% | . | -34.4% | -8.4% | -21.7% | 8.91µM* | 42.3* | 26.9*
COc1cc(/C=C(\CCC(=O)O)c2nc3ccccc3s2)ccc1OCC(=O)Nc1c(Cl)cccc1Cl | ? | . | ? | -14.8% | ? | 15.8% | 37.7* | 75.7* | PGK validate=10.3µM*
COc1cccc(-c2ccc3ncnc(NCc4ccccc4)c3c2)c1 | . | . | . | -14.7%[60.1 µM] | . | . | . | .
CCOC(=O)c1cccc(NC(=O)c2cc3cc4cc(OC)ccc4nc3s2)c1 | ? | ? | . | -21.2% | ? | 256.8% | ? | ? | Pol kappa inh-2=18.9*
Cc1cc(C)c2c(c1)NC(C(=O)O)C1CC=CC21 (centres undefined) | 11.2µM* | ? | 50.1µM* | 25.1µM* | 44.7µM* | 12.6µM* | 26.7* | 23.9* | Pol kappa inh-2=6.7*
CC(C)(C)C1CCc2c(sc(NC(=O)CCC(=O)O)c2C(=O)Nc2ccccc2C(F)(F)F)C1 (centres undefined) | ? | ? | . | -24.8% | ? | ? | ? | .
CCn1c2ccccc2c2cc(NC(=O)COC(=O)c3ccccc3F)ccc21 | -15.2% | 24.1% | -8.7%[57.1 µM] | -11.7% | -4.0% | 22.9% | . | .
N/C(=N\OC(=O)c1ccc2ccccc2c1)c1ccccn1 | -12.5% | 1.2% | -2.1% | 5.1% | -4.5% | 10.6% | . | . | PGK validate=?
COc1ccccc1NC(=O)COC(=O)c1cc2c(s1)CCC2 | 20µM* | . | ? | ? | 1.4% | 31.6µM* | 75.2* | 75.7* | Pol kappa inh-2=?
O=C(Nc1ccc(S(=O)(=O)Nc2nccs2)cc1)c1nn(-c2ccc(F)cc2)ccc1=O | 20µM* | ? | 50.1µM* | 89.1µM* | ? | 35.5µM* | 67* | 42.6*
O=C(O)c1ccc(-n2cccc2/C=C2\SC(=O)N(Cc3ccc(Br)cc3)C2=O)cc1 | . | . | . | . | . | . | 75.2* | 75.7*
COC(=O)\C(C(C)=O)=C(/C=C/C=C/C=C/N(C)C)N(C)C | 2.82µM* | 10µM* | 21.2µM* | 22.4µM* | ? | 3.98µM* | 15* | 6.01* | PGK validate=4.11µM*;Pol kappa inh-2=5.32*
Cc1cccc2c1NC(=O)C2=O | 8.91µM* | . | 28.2µM* | 50.1µM* | ? | 8.91µM* | 42.3* | 16.9* | Pol kappa inh-2=15*
NC1=NC(=O)/C(=C\c2ccco2)S1 | 17.8µM* | ? | 50.1µM* | 39.8µM* | 50.1µM* | ? | 16.8* | 26.9* | Pol kappa inh-2=11.9*
COc1ccc(N2CCN(C(=O)Cn3cnc4sc(C)c(S(=O)(=O)N5CCC(C)CC5)c4c3=O)CC2)cc1 | -20.4% | 0.9% | . | 6.2% | 6.2% | 10.6% | . | .
CC(=O)NC1=NC(=O)/C(=C/c2cc(C)n(-c3cccc(C(=O)O)c3)c2C)S1 | 3.98µM* | 6.31µM* | 44.7µM* | 39.8µM* | 50.1µM* | 14.1µM* | 9.47* | 10.7* | PGK validate=6.51µM*;Pol kappa inh-2=8.44*
O=C(CSc1ncnc2c1oc1ccccc12)Nc1nccs1 | -12.6% | 5.3% | -5.0% | -8.6% | -6.7% | -16.7% | . | .
COC(=O)/C(C(C)=O)=C(\C=C\N(C)C)N(C)C | -8.3% | 17.4% | -7.9% | -3.1% | -0.1% | 23.6% | . | .
CCCn1c(CCC(=O)Nc2cc(C(=O)OC)cc(C(=O)OC)c2)nc2cccnc21 | -4.2% | 6.1% | . | -10.4% | 4.3% | 1.9% | . | .
